Results taken from PubChem BioAssay AID2242 (National Center for Advancing Translational Sciences (NCATS), 2010).
The whole screen tested about 200,000 compounds, of which about 720 (0.36%) were called active. About 8% were inconclusive and are not listed. Calls follow the shape of the dose curve; as a rule, active = well fitted activation curve with a large enough effect; inconclusive = small, poorly fitted or top-dose-only effect, or effect the other way, or another doubt; inactive = flat fitted curve, though single readings scatter. Some of the results follow.

Target: Lysosomal alpha-glucosidase (Homo sapiens) (UniProt P10253)
Assay: qHTS Assay for Activators of Human alpha-Glucosidase as a Potential Chaperone Treatment of Pompe Disease; also: nearly all actives have a fitted effect of over 80% in size
Conditions: purified enzyme, 4-MU-alpha-glucoside fluorescence, 20 min
From the text: NIH Chemical Genomics Center [NCGC] NIH Molecular Libraries Probe Production centers Network [MLPCN] MLPCN Grant: 1R03MH084841-01 Assay Submitter (PI): Wei Zheng NCGC Assay Overview: Alpha-glucosidase is responsible for hydrolysis of terminal, non-reducing 1,4-linked alpha-D-glucose residues with release of alpha-D-glucose. It is a lysosomal hydrolase that is required for the degradation of a small percentage (1-3%) of cellular glycogen in human. Deficiency of this enzyme results in glycogen-storage disease type II (GSDII), also referred to as Pompe disease, an autosomal recessive disorder. Structurally normal glycogen is accumulated in lysosomes and cytoplasm in affected patients, primarily in muscle tissues. Excessive glycogen storage within lysosomes may interrupt normal functioning of other organelles and leads to cellular injury. In turn, this leads to enlargement and dysfunction of the entire organ involved (eg, cardiomyopathy and muscle weakness). It has reported that the improper folding and trafficking of alpha-glucosidase resulting from the genetic mutations may account for a significant number of Pompe patients. […] We optimized this alpha-glucosidase assay in 1536-well plate format for identifying the novel small molecule inhibitors with the structures other than the sugar analogs in order to develop the new pharmacological chaperones, but are also able to detect potential activators. In conjunction with assays against alpha-galactosidase (AID 1467), fluorogenic false positive compounds can be identified.
NCGC Assay Protocol Summary: This is a fluorogenic enzyme assay with 4-methylumbelliferyl-alpha-D-[…] as the substrate and human alpha-glucosidase as the enzyme preparation. Upon the hydrolysis of this fluorogenic substrate, the resulting product, 1. 4-methyllumbelliferone, can be excited at 365 nm and emits at 440 nm which can be detected by a standard fluorescence plate reader. Data were normalized to the controls for basal activity (without enzyme) and 100% activity (with enzyme). In the AC50 values were determined from concentration-response data modeled with the standard Hill equation. Assay buffer: 50 mM citric acid (titrated with potassium phosphate to pH 5.0), 0.005% Tween-20, pH 5.0. (pH 5.0 is an optimal condition for this enzyme assay) 1536-well assay protocol for the human alpha-glucosidase: (1) Add 2 ul/well of enzyme (4 nM final) (2) Add 23 nL compounds in DMSO solution. The final titration was 0.7 nM to 77 uM. (3) Add 1 ul of substrate (400 uM final) (4) Incubate at room temperature for 20 min. (5) Add 2 ul stop solution (1M NaOH and 1M Glycine mixture, pH 10) (6) Detect the assay plate in a ViewLux plate reader (PerkinElmer) with Ex=365 nm and Em=440nm. Keywords: Alpha-glucosidase, Pompe Disease, pharmacological chaperone, chaperone therapy, high throughput screening, alpha-glucosidase inhibitor, MLSMR, MLSCN, NIH Roadmap, qHTS and NCGC
Potency is read from the fitted curve at half-maximal effect.

**Q.** How did the Potency turn out when `COc1ccc(-c2cc(=NCCC(=O)O)c3cc(C)ccc3o2)cc1` was run?
**A.** 28.2 µM (active)

**Q.** Which Potency does the source give for `O=C(c1cc2c(s1)-c1ccccc1OC2)N1CCC2(CC1)OCCO2` here?
**A.** 39.8 µM (active)

**Q.** How did the Potency turn out when `CCCCn1c(NC(=O)c2ccc(Br)o2)c(C(=O)OCC)c2nc3ccccc3nc21` was run?
**A.** 35.5 µM (active)

**Q.** For `CCCCCn1c(N)c(C(=O)NCCN2CCOCC2)c2nc3ccccc3nc21`, which Potency is on record?
**A.** 35.5 µM (active)

**Q.** `COCCCn1c(N)c(C(=O)OCCOC)c2nc3ccccc3nc21` was tested. Which Potency did it give?
**A.** 31.6 µM (active)

**Q.** `COc1ccc(CNc2oc(-c3cccc4ccccc34)nc2P(=O)(OC)OC)cc1` was tested. Which Potency did it give?
**A.** 35.5 µM (active)

**Q.** With `COP(=O)(OC)c1nc(-c2cccc3ccccc23)oc1NCCc1ccccc1` as the compound, how does the Potency read?
**A.** 31.6 µM (active)

**Q.** For `CCOC(=O)c1c(N)n(Cc2ccco2)c2nc3ccccc3nc12`, which Potency is on record?
**A.** 39.8 µM (active)

**Q.** Which Potency does the source give for `CC(C)OCCCNC(=O)c1c(N)n(CC2CCCO2)c2nc3ccccc3nc12` (centres undefined) here?
**A.** 39.8 µM (active)

**Q.** Which Potency does the source give for `COCCNC(=O)c1c(N)n(Cc2ccco2)c2nc3ccccc3nc12` here?
**A.** 31.6 µM (active)

**Q.** For `COP(=O)(OC)c1nc(-c2cccc3ccccc23)oc1N1CCCCC1`, which Potency is on record?
**A.** 35.5 µM (active)

**Q.** How did the Potency turn out when `CCCCn1c(N)c(C(=O)OCC2CCCO2)c2nc3ccccc3nc21` (centres undefined) was run?
**A.** 35.5 µM (active)

**Q.** How did the Potency turn out when `COc1ccc(-c2cc(=NCCCCCC(=O)O)c3cc(C)ccc3o2)cc1` was run?
**A.** 31.6 µM (active)

**Q.** How did the Potency turn out when `CCOP(=O)(OCC)c1nc(-c2cccc3ccccc23)oc1N1CCCCC1` was run?
**A.** 35.5 µM (active)

**Q.** For `COC(=O)c1ccc(C(=O)OC)c(NC(=O)Oc2ccccc2)c1`, which Potency is on record?
**A.** 31.6 µM (active)

**Q.** Which Potency does the source give for `N#Cc1c(Cl)nc(Cl)c2c1CCN(Cc1ccccc1)C2` here?
**A.** 31.6 µM (active)

**Q.** For `COCCN1Cc2cc(=O)n3c([nH]c4ccccc43)c2C1=N`, which Potency is on record?
**A.** 31.6 µM (active)

**Q.** `COCCOC(=O)c1c(N)n(Cc2ccccc2)c2nc3ccccc3nc12` was tested. Which Potency did it give?
**A.** 35.5 µM (active)

**Q.** Which Potency does the source give for `COC(=O)c1c(N)n(Cc2ccc(OC)cc2)c2nc3ccccc3nc12` here?
**A.** 35.5 µM (active)

**Q.** Which Potency does the source give for `CCOC(=O)c1c(N)n(Cc2ccc(OC)cc2)c2nc3ccccc3nc12` here?
**A.** 25.1 µM (active)

**Q.** For `CCOP(=O)(OCC)c1nc(-c2cccc3ccccc23)oc1N1CCOCC1`, which Potency is on record?
**A.** 39.8 µM (active)

**Q.** For `CC(C)(C)OC(=O)c1c(N)n(Cc2ccco2)c2nc3ccccc3nc12`, which Potency is on record?
**A.** 35.5 µM (active)

**Q.** `COCCCn1c(N)c(C(=O)OC(C)COC)c2nc3ccccc3nc21` (centres undefined) was tested. Which Potency did it give?
**A.** 39.8 µM (active)

**Q.** Which Potency does the source give for `Nc1c(C(=O)NCCN2CCOCC2)c2nc3ccccc3nc2n1Cc1ccco1` here?
**A.** 39.8 µM (active)

**Q.** With `N#CC1=C(N)Oc2c(c(=O)oc3ccccc23)C1c1ccc(OC(=O)N2CCOCC2)cc1` (centres undefined) as the compound, how does the Potency read?
**A.** 35.5 µM (active)

**Q.** Which Potency does the source give for `CCOP(=O)(OCC)c1nc(-c2cccc3ccccc23)oc1NCCc1ccc(OC)cc1` here?
**A.** 31.6 µM (active)

**Q.** `COCCOC(=O)c1c(N)n(Cc2ccco2)c2nc3ccccc3nc12` was tested. Which Potency did it give?
**A.** 35.5 µM (active)

**Q.** With `COCCOC(=O)c1c(N)n(Cc2ccc(OC)cc2)c2nc3ccccc3nc12` as the compound, how does the Potency read?
**A.** 35.5 µM (active)

**Q.** `CCOC(=O)c1c(N)n(CCCOC(=O)c2ccco2)c2nc3ccccc3nc12` was tested. Which Potency did it give?
**A.** 35.5 µM (active)

**Q.** For `CCC(C)OC(=O)c1c(N)n(Cc2cccs2)c2nc3ccccc3nc12` (centres undefined), which Potency is on record?
**A.** 35.5 µM (active)

**Q.** Which Potency does the source give for `CC(C)CCOC(=O)c1c(N)n(CC2CCCO2)c2nc3ccccc3nc12` (centres undefined) here?
**A.** 39.8 µM (active)

**Q.** With `CCCNC(=O)c1c(N)n(CC2CCCO2)c2nc3ccccc3nc12` (centres undefined) as the compound, how does the Potency read?
**A.** 31.6 µM (active)

**Q.** How did the Potency turn out when `Nc1c(C(=O)OC2CCCCC2)c2nc3ccccc3nc2n1CC1CCCO1` (centres undefined) was run?
**A.** 35.5 µM (active)

**Q.** With `CC(C)OC(=O)c1c(N)n(CC2CCCO2)c2nc3ccccc3nc12` (centres undefined) as the compound, how does the Potency read?
**A.** 35.5 µM (active)

**Q.** Which Potency does the source give for `CC(C)CCn1c(N)c(C(=O)NCc2cccs2)c2nc3ccccc3nc21` here?
**A.** 28.2 µM (active)

**Q.** `CC(=O)N1CCC2(CC1)CC(=O)c1cc(OCC(=O)N3CCC4(CC3)OCCO4)ccc1O2` was tested. Which Potency did it give?
**A.** 31.6 µM (active)

**Q.** How did the Potency turn out when `CC(C)CCn1c(N)c(C(=O)OCC2CCCO2)c2nc3ccccc3nc21` (centres undefined) was run?
**A.** 31.6 µM (active)

**Q.** How did the Potency turn out when `CCCOC(=O)c1c(N)n(Cc2cccs2)c2nc3ccccc3nc12` was run?
**A.** 39.8 µM (active)

**Q.** Which Potency does the source give for `CN1CCc2c(C#N)c(Cl)nc(Cl)c2C1` here?
**A.** 35.5 µM (active)
